Sampled rows, rich in hits. Any-hit rate of the full collection: about 1.5%.
SARS 3CLpro inh – SARS-CoV 3CLpro protease inhibition; P0C6X7; recombinant SARS-CoV 3CLpro, quenched FRET peptide cleavage; inhibition, % at 6 µM; 290,000 compounds, 0.14% hits; in the data active = inhibition above about 12%
DUSP3 inh – blocks human VHR1 dual specificity phosphatase. P51452. recombinant VHR phosphatase, pNPP absorbance. 290,000 compounds, 0.52% hits. inhibition, % at 13.3 µM; in the data active = inhibition above about 50%
RecA splice inh – blocks M. tuberculosis RecA intein splicing; P9WHJ3; cell-free RecA intein splicing, fluorescence; inhibition, % (test concentration not listed); 290,000 compounds, 0.75% hits; AID 2221; in the data active = inhibition above about 30%
Target sequence (P9WHJ3 whole entry, looked up, canonical isoform): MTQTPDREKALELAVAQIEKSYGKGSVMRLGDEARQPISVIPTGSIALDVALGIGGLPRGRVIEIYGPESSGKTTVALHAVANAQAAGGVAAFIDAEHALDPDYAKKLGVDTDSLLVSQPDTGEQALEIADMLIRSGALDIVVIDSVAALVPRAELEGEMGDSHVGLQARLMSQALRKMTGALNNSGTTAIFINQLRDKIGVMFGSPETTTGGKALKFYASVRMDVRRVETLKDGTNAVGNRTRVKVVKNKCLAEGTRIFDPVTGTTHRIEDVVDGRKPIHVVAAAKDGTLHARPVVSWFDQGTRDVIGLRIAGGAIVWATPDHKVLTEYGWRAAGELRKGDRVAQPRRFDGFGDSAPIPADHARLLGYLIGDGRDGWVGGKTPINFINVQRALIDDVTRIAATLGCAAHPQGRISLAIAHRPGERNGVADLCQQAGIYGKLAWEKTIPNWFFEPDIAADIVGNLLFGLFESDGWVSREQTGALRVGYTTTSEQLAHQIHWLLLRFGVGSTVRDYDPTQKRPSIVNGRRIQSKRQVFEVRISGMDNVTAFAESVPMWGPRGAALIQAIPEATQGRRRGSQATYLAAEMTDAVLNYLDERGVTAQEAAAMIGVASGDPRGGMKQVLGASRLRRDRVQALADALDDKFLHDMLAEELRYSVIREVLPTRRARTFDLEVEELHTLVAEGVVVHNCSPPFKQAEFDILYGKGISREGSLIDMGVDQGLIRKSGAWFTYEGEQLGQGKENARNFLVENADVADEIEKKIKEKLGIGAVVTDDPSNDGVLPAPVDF
CCHF vOTU inh – blocks the CCHF virus ovarian tumor domain protease | CCHFV vOTU protease, Pep-AMC fluorescence | inhibition, % at 11.5 µM | 370,000 compounds, 0.55% hits | AID 651958; in the data active = inhibition above about 30%
GFP chromo cs – counter-screen: blocks GFP chromophore formation; cell-free GFP chromophore formation, fluorescence; 2,100 compounds, 83% hits; EC50, µM; shares compounds with RecA splice inh; AID 434968; call rule not given here
Each line names hits and unclear results; the compound was inactive in the other large screens (follow-up assays come after a bar, where shown).

O=C(NCc1cc(C(F)(F)F)cc(C(F)(F)F)c1)C1CC(c2c(Cl)cccc2Cl)=NO1 (stereo not given)	none
O=c1[nH]c(Nc2ccccn2)cc2ccccc12	RecA splice inh 71.6 (no result: SARS 3CLpro inh, DUSP3 inh) | GFP chromo cs inactive
CCOC(=O)c1ccc(CNC(=O)c2cc(COc3ccccc3SC)on2)o1	none
Fc1ccc(Nc2nc(NCc3ccco3)c3ccccc3n2)cc1	RecA splice inh 48.8 | GFP chromo cs 18.3
O=c1[nH]c(-c2ccccn2)cc2ccccc12	none
Cc1ccccc1Nc1cc2ccccc2c(=O)[nH]1	RecA splice inh 71.5 (no result: CCHF vOTU inh) | GFP chromo cs inconclusive
COC(=O)[C@H]1C[C@@]2(n3ccc4ccccc43)c3ccccc3N[C@H]2N1	none (no result: SARS 3CLpro inh, DUSP3 inh, RecA splice inh)
O=C(Nc1ccc2c(c1)CCCN2C(=O)c1ccco1)c1cc([N+](=O)[O-])ccc1Cl	none (no result: SARS 3CLpro inh, DUSP3 inh)
COc1ccc(-c2cccc(C(=O)Nc3ccc(OC)c(OC)c3)c2)cc1	none
Cc1ccc(CNc2nc(C)nc3sc4c(c23)CCC4)cc1	none
CCCCC(=O)NC(c1cccc([N+](=O)[O-])c1)c1c(OC(C)=O)ccc2ccccc12 (stereo not given)	RecA splice inh 34.6 | GFP chromo cs inactive
CCCc1noc2c1C(c1ccoc1)C(C#N)=C(N)N2 (stereo not given)	RecA splice inh 79 | GFP chromo cs inactive
Cc1cc2nc(C(C)(C)C)c(CC3CCCCC3)n2c(C)c1Br	none (no result: SARS 3CLpro inh, DUSP3 inh, RecA splice inh)
Cc1[nH]c2ccc(F)cc2c1CCN(Cc1cccnc1)C(=S)Nc1ccc(F)cc1	RecA splice inh 40 | GFP chromo cs inactive
CCn1c(COc2cccc3ccccc23)nnc1SCC(N)=O	none | GFP chromo cs inactive
Cc1[nH]n(-c2ccccc2)c(=O)c1/C=C1\C=NN=C1c1ccccc1	RecA splice inh 82 | GFP chromo cs 7.4
Clc1ccc(Sc2oc(/C=N/n3cnnc3)cc2Br)cc1	RecA splice inh 63 | GFP chromo cs 22
O=C(CSc1nnc(-c2ccco2)n1-c1ccc(Cl)cc1)Nc1ccc(S(=O)(=O)Nc2nccs2)cc1	none (no result: SARS 3CLpro inh, DUSP3 inh, RecA splice inh)
CCN1C(=O)N(C(C)=O)[C@@H]2C[C@H](C(=O)N3CCCC3)[C@H](C)[C@H](c3ccccc3)C[C@@H]21	none (no result: SARS 3CLpro inh, DUSP3 inh, RecA splice inh)
O=[N+]([O-])c1ccc(Sc2nc3ccccc3o2)c([N+](=O)[O-])c1	RecA splice inh 65.9 | GFP chromo cs 1.98
O=Cc1ccc(Sc2nnc(-c3ccccc3)o2)c([N+](=O)[O-])c1	RecA splice inh 55 (no result: CCHF vOTU inh) | GFP chromo cs 26
OC(c1ccccc1)c1nc(-c2cc(F)cc(F)c2)cs1 (stereo not given)	none (no result: SARS 3CLpro inh, DUSP3 inh, RecA splice inh)
Cc1ccc(N(NC(=O)C(O)(c2ccccc2)c2ccccc2)C(=O)CCl)cc1	RecA splice inh 66 | GFP chromo cs 7.3
CC1=C(C)/C(=N\OC(=O)/C=C/c2ccccc2)C=CC1=O	RecA splice inh 38 | GFP chromo cs inactive
N#C/C(=N\Nc1ccc(S(=O)(=O)N2CCc3ccccc32)cc1)C(N)=S	RecA splice inh 31 | GFP chromo cs 32
COC(=O)c1cc(S(=O)(=O)NCc2cc(OC)c(OC)c(OC)c2)cn1C	none
[O-]C1=N/[N+](=C/c2ccc(Cl)c(Cl)c2)CC1	RecA splice inh 36 | GFP chromo cs 38
Cc1cc(C)cc(CC(Cc2nc3ccccc3[nH]2)c2nc3ccccc3[nH]2)c1 (stereo not given)	RecA splice inh 35.7 | GFP chromo cs inactive
Cc1ccc(C)c(NC(=O)CSc2n[nH]c(-c3ccccn3)n2)c1	RecA splice inh 50.5 | GFP chromo cs inactive
[O-]C1=N/[N+](=C/c2ccccc2)CC1	RecA splice inh 81 | GFP chromo cs 30
COC(=O)Cc1nnn2c1[C@H](C)[C@H](c1cccc(OC)c1OC)OCC2	none (no result: SARS 3CLpro inh, DUSP3 inh, RecA splice inh)
COc1cccc(-n2nnnc2S(C)(=O)=O)c1	RecA splice inh 91 (no result: CCHF vOTU inh) | GFP chromo cs 7.3
Cc1ccc(CNC(=O)c2ccc(N(C)S(=O)(=O)c3ccccc3)cc2)cc1	RecA splice inh 37 | GFP chromo cs inactive
COc1ccc(CN2CCC(CNC(=O)NC3CCC(C)CC3)CC2)cc1 (stereo not given)	none (no result: SARS 3CLpro inh, DUSP3 inh, RecA splice inh)
Fc1ccc(Nc2nc(Oc3ccccc3F)nc(N3CCCC3)n2)cc1	none | GFP chromo cs 12
Cc1ccc2nc(/C(C#N)=C\c3ccc(N4CCOCC4)o3)[nH]c2c1	none
N#CC1=C(N)Oc2n[nH]c(-c3ccc(F)cc3)c2C1c1cccc(OC(=O)N2CCOCC2)c1 (stereo not given)	RecA splice inh 79.9 | GFP chromo cs 11.2
[O-]C1=N/[N+](=C/c2ccccc2Cl)CC1	RecA splice inh 70 | GFP chromo cs 17
C/C(=N\NC(=O)CC#N)c1cc2ccccc2oc1=O	RecA splice inh 86 | GFP chromo cs 13
C/C(=N\NC(=O)c1cccc(Cl)c1)c1cccc(NC(=O)C(C)C)c1	none
Cc1ccc(-c2nnc(Sc3nc4ccccc4o3)c3ccccc23)cc1	RecA splice inh 77 | GFP chromo cs 0.93
Cc1ccc2c(c1)C1CS(=O)(=O)N(CCc3ccccc3)CN1C2 (stereo not given)	none (no result: SARS 3CLpro inh, DUSP3 inh, RecA splice inh)
FC(F)(F)c1ccc2c(c1)N(CCCN1CCN(CCCl)CC1)c1ccccc1S2	RecA splice inh 63 | GFP chromo cs 17
O=S(=O)(/N=C(/c1ccc(F)cc1)N1CCCCC1)c1ccc(Cl)cc1	none
O=C1CCCC2=C1C1(O)C(=O)c3ccccc3C1(O)O2 (stereo not given)	RecA splice inh 88.5 | GFP chromo cs 10.2
N#Cc1nccnc1S(=O)(=O)c1cccs1	RecA splice inh 67.9 | GFP chromo cs 32.1
Cc1ccc2ncnc(Nc3ccccc3)c2c1	none
Cc1cccc(N(Cc2cc(=O)[nH]c3ccccc23)C(=O)CCl)c1	RecA splice inh 41 | GFP chromo cs 8
Cc1cc(C)nc(Sc2ccc(C=O)cc2[N+](=O)[O-])n1	none
Cn1c(=O)[nH]c(=O)c2c1nc([N+](=O)[O-])n2Cc1ccccc1	RecA splice inh 62 | GFP chromo cs 17
CC1(C)CC(=O)C(C(C#Cc2ccccc2)C2=C(O)CC(C)(C)CC2=O)=C(O)C1	none
Cc1nn(-c2ccccc2)c(N)c1N=O	none
N#CC1=C(N)Oc2n[nH]c(-c3ccccc3)c2C1c1cccc(OC(=O)N2CCOCC2)c1 (stereo not given)	RecA splice inh 67.6 | GFP chromo cs 10.1
COc1ccc(C2=C(C)C(N3CCN(C(=O)c4ccco4)CC3)=NS2(=O)=O)cc1	none
COc1ccc2cc([C@H](C)C(=O)OCc3cn(CC(=O)c4ccc(O)cc4)nn3)ccc2c1	none (no result: SARS 3CLpro inh, DUSP3 inh, RecA splice inh)
Cc1ccc(CN(C(=O)COc2ccc(Br)cc2)C2CCS(=O)(=O)C2)o1 (stereo not given)	none
N#Cc1c(C#N)c(O)c2ccccc2c1O	RecA splice inh 84 | GFP chromo cs 2.4
CC1CCN(C2(O)C(=O)Nc3ccc(Br)cc32)CC1 (stereo not given)	none
COc1ccc(N/C=C2/Sc3ccccc3NC2=O)cc1	none
CCOC(=O)C(Nc1ccc2ccccc2c1)C(=O)OCC	RecA splice inh 70.5 | GFP chromo cs 21.8
